# Test results taken from PubChem BioAssay (NCATS).
# Unmarked numbers belong to inactive results. Results filed as inconclusive are left out. A call without a number means that no potency is given here. Activity calls are given as the source filed them. Calls come from the whole dose curve; as a rule, active = well fitted curve in the direction sought with a large enough effect; inconclusive = small, poorly fitted or top-dose-only effect, or another doubt; inactive = no such curve, though single readings can be large; an effect the other way counts as inactive or inconclusive.
# How the values were obtained:
# [1] = target: Glutathione peroxidase 1 (Homo sapiens) (UniProt P07203); assay: Primary qHTS Assay for Inhibitors of Recombinant Selenoprotein Glutathione Peroxidase 1 (GPX1) (AID 1845191); note: nearly all actives have a fitted effect of over 65% in size
# In short: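 GPX1 10 nM, GR 100 nM, GSH 1 mM, NADPH 0.5 mM, CHP 0.5 mM (final). 30-min cpd preincubation, RT. Ex340/Em450 read t=0, t=15 min.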
# [2] = target: Phospholipid hydroperoxide glutathione peroxidase GPX4 (Homo sapiens) (UniProt P36969); assay: Primary qHTS Assay for Inhibitors of Recombinant Selenoprotein Glutathione Peroxidase 4 (GPX4) (AID 1845192); note: nearly all actives have a fitted effect of over 65% in size; note: potency is the fitted concentration of half-maximal effect; for activity change, negative = inhibition: series mostly up to about 50 µM
# In short: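 qHTS, GR-coupled: GPX4 200 nM + cpd 30 min RT → GSH 1 mM, NADPH 0.5 mM, GR 100 nM → CHP 0.5 mM start; fluor 340/450 at t0 and t15 min; no-enzyme wells as control.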
# [3] = target: Luciferin 4-monooxygenase (Photinus pyralis) (UniProt P08659); assay: Primary firefly luciferase (FLuc) qHTS assay for identification of artifact compounds. (AID 1845220); note: nearly all actives have a fitted effect of over 60% in size; for activity change, negative = inhibition: series mostly up to about 54 µM
# In short: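 In this counter-screen for luciferase artifacts, test compounds met substrate (10 uM each luciferin and ATP) before 10 nM enzyme started the reaction. Light output was measured 5 min later.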
# [4] = Primary fluorescence-based thiol-reactive (MSTI) qHTS assay for identification of artifact compounds. (AID 1845221);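 note: series mostly up to about 54 µM; thiol-reactive compounds lower the probe fluorescence signal; nearly all actives have a fitted effect of over 65% in size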
# In short: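 qHTS titration of compound; 4 uM MSTI, PBS pH 7.4, 2% DMSO; 1 h RT, dark; fluorescence 525/598 nm; normalized to Acetyl-MSTI and MSTI; 4-parameter Hill fit.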
# [5] = tested on: Nanoluciferase (engineered Oplophorus gracilirostris luciferase); assay: Primary Nanoluciferase (NLuc) qHTS assay for identification of artifact compounds. (AID 1845222);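 note: NLuc secreted into diluted conditioned medium of S16 cells; series mostly up to about 54 µM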
# In short: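 Using secreted nanoluciferase in S16 culture medium (0.22 um filtered, 1:55 dilution), compounds were preincubated 15 min at RT. Signal was generated with Nano-Glo reagent (1:100) over 5 min.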
# [6] = Primary redox qHTS assay for identification of artifact compounds. (AID 1845223)
# In short: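 Redox-cycling detection via DTT (250 uM final) oxidation coupled to Amplex Red (25 uM)/HRP (250 mU/mL) in HBSS. 15 min preincubation plus 30 min after DTT, room temperature. Ex/Em 525/598 nm; 4-parameter Hill fit against DMSO and 10 uM DA3003.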
# Sequence of Phospholipid hydroperoxide glutathione peroxidase GPX4 (Homo sapiens) (P36969 whole entry, looked up): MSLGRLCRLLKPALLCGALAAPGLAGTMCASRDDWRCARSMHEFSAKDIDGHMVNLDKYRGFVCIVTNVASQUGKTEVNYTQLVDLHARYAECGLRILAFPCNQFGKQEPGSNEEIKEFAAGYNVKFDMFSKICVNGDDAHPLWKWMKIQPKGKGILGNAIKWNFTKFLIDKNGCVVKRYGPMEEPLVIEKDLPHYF
# Sequence of Glutathione peroxidase 1 (Homo sapiens) (P07203 whole entry, looked up): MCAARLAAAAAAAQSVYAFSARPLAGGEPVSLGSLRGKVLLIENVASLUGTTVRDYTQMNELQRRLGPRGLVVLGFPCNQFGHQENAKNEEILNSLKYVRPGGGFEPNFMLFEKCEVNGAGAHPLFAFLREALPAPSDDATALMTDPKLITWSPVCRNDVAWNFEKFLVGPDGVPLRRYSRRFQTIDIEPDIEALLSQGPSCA
structure (smiles),measurement,setting,value
O=C1CCCC(=O)C1C(=O)c1ccc(C(F)(F)F)cc1[N+](=O)[O-],Potency,[1],inactive
same,Potency,[2],inactive
CCc1cc(-c2n[nH]c(C)c2-c2ccc3c(c2)OCCO3)c(O)cc1O,Potency,[1],inactive
same,Potency,[2],inactive
CN(C)c1ccccc1CN1CCCN(Cc2ccccc2N(C)C)C1c1ccncc1,Potency,[1],inactive
same,Potency,[2],inactive
CCC(=O)NCC[C@@H]1CCc2ccc3c(c21)CCO3,Potency,[1],inactive
same,Potency,[2],inactive
CC(=O)NCCC(=O)N[C@@H](CCC(N)=O)C(=O)N[C@@H](CO)C(=O)N[C@@H](CCC(N)=O)C(=O)N[C@@H](CCC(N)=O)C(=O)N[C@H](C(=O)N[C@@H](Cc1ccccc1)C(=O)N[C@]1(C)CCCCCCC=CCCC[C@@](C)(C(=O)N[C@@H](CCC(N)=O)C(=O)N[C@@H](CC(N)=O)C(N)=O)NC(=O)[C@H](CC(C)C)NC(=O)[C@H](CC(C)C)NC(=O)[C@@H](CCCNC(=N)N)NC(=O)[C@H](Cc2c[nH]c3ccccc23)NC(=O)[C@H](CC(C)C)NC(=O)[C@H](CC(N)=O)NC1=O)[C@H](C)O,Potency,[1],inactive
same,Potency,[2],inactive
COC(=O)Nc1ccc(-c2nc(N3CCOCC3)c3cnn(C4CCN(C(=O)OC)CC4)c3n2)cc1,Potency,[1],inactive
same,Potency,[2],inactive
COc1cccc(OC)c1-c1cc(C(=O)NC2(C(=O)O)C3CC4CC(C3)CC2C4)nn1-c1ccnc2cc(Cl)ccc12 (configuration not stated),Potency,[1],inactive
same,Potency,[2],inactive
O=C(O)C1=CC(O)C(O)[C@H](O)C1 (some centres not stated),Potency,[1],inactive
same,Potency,[2],inactive
Cc1ccc(NC(=O)c2ccc(CN3CCN(C)CC3)cc2)cc1Nc1nc(-c2cccnc2)cs1,Potency,[1],inactive
same,Potency,[2],inactive
CC(C)[C@H](O)C(=O)N[C@@H](C)C(=O)N[C@@H]1C(=O)N(C)CCc2ccccc21,Potency,[1],inactive
same,Potency,[2],inactive
COc1ccc(CCN(C)CCCOc2ccc(S(=O)(=O)c3[nH]c4ccccc4c3C(C)C)cc2)cc1OC,Potency,[1],inactive
same,Potency,[2],inactive
CC[C@H](C)C(=O)O[C@H]1C[C@H](O)C=C2C=C[C@H](C)[C@H](CC[C@@H](O)C[C@@H](O)CC(=O)O)[C@H]21,Potency,[1],inactive
same,Potency,[2],inactive
CCCCC(C)(C)[C@H](O)C=C[C@H]1[C@H](O)CC(=O)[C@H]1CC=CCCCC(=O)O,Potency,[1],inactive
same,Potency,[2],inactive
C[C@@H](O)[C@H]1C(=O)N2C(C(=O)OCOC(=O)C(C)(C)C)=C(SC3CN(C4=NCCS4)C3)[C@H](C)[C@H]12,Potency,[1],inactive
same,Potency,[2],inactive
CC1CNc2c(cccc2S(=O)(=O)N[C@@H](CCCN=C(N)N)C(=O)N2CC[C@@H](C)C[C@@H]2C(=O)O)C1 (some centres not stated),Potency,[1],inactive
same,Potency,[2],inactive
CN1CCN(c2ncc(-c3cc(Cl)cc(Cl)c3Cl)c(N)n2)CC1,Potency,[1],inactive
same,Potency,[2],inactive
CCCCCCCCCCCCCCCC(=O)O[C@H]1[C@@H](O)[C@@H](O)[C@@H]([C@H](NC(=O)[C@@H]2C[C@@H](CCC)CN2C)[C@H](C)Cl)O[C@@H]1SC,Potency,[1],inactive
same,Potency,[2],inactive
CO[C@@H]1C(N(C)C(=O)c2ccccc2)C[C@H]2O[C@]1(C)n1c3ccccc3c3c4c(c5c6ccccc6n2c5c31)C(=O)NC4=O (some centres not stated),Potency,[1],inactive
same,Potency,[2],18 µM (active)
CCC(c1ccc(O)cc1)C(CC)c1ccc(O)cc1 (configuration not stated),Potency,[1],inactive
same,Potency,[2],inactive
C[C@@H](O[C@H]1OCCN(Cc2n[nH]c(=O)[nH]2)[C@@H]1c1ccc(F)cc1)c1cc(C(F)(F)F)cc(C(F)(F)F)c1,Potency,[1],inactive
same,Potency,[2],inactive
Cc1cccc(Nc2nc(N[C@@H]3CCCC[C@H]3N)ncc2C(N)=O)c1,Potency,[1],inactive
same,Potency,[2],inactive
N#Cc1c(N(CC(=O)O)CC(=O)O)sc(C(=O)O)c1CC(=O)O,Potency,[1],inactive
same,"activity change, negative = inhibition",[2],4.92% [at 0.409 µM]
CC[C@@H]([C@H](C)O)n1ncn(-c2ccc(N3CCN(c4ccc(OCC5CO[C@@](Cn6cncn6)(c6ccc(F)cc6F)C5)cc4)CC3)cc2)c1=O (some centres not stated),Potency,[1],inactive
same,Potency,[2],inactive
CN1CCN2c3ncccc3Cc3ccccc3C2C1 (configuration not stated),Potency,[1],inactive
same,Potency,[2],inactive
C[C@]12CC[C@@H]3c4ccc(O)cc4CC[C@H]3[C@H]1[C@@H](O)[C@@H](O)[C@H]2O,Potency,[1],inactive
same,Potency,[2],inactive
CC(C)Oc1cc(Nc2nc(N[C@@H](C)c3ccc(F)cn3)ncc2Cl)[nH]n1,Potency,[1],inactive
same,Potency,[2],inactive
COc1ccc2c(c1)c(C1=C(c3c[nH]c4ccccc34)C(=O)NC1=O)cn2CCCN(C)C,Potency,[1],inactive
same,Potency,[2],inactive
COc1cc2nccc(Oc3ccc(NC(=O)Nc4ccc(F)cc4F)c(F)c3)c2cc1OC,Potency,[1],inactive
same,Potency,[2],inactive
Cc1ccc2c(c1)c1c(n2CCc2ccc(C)nc2)CCN(C)C1,Potency,[1],inactive
same,Potency,[2],inactive
same,Potency,[3],inactive
same,Potency,[4],inactive
same,Potency,[5],inactive
CCn1c(-c2nonc2N)nc2cncc(CNC3CCNCC3)c21,Potency,[1],inactive
same,Potency,[2],inactive
same,Potency,[3],inactive
same,Potency,[4],inactive
same,Potency,[5],inactive
same,outcome,[6],inactive
CN(C)CCOc1cc(-c2cn[nH]c2)ccc1NC(=O)C1COc2ccccc2O1 (configuration not stated),Potency,[1],inactive
same,Potency,[2],inactive
same,Potency,[3],inactive
same,Potency,[4],inactive
same,Potency,[5],inactive
